sPLA2-III inh – Blocks human group III sPLA2 activity | QFRET BODIPY PC-A2 liposome hydrolysis, fluorescence | inhibition, % at 12.2 µM | Q9NZ20 | 370,000 compounds, 0.56% hits;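 active = inhibition above mean plus 3 SD of compounds lying within the high and low control bounds, cut at about 19% in these data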
PLC-gamma1 inh – inhibitors of human phospholipase C gamma1; P19174; 370,000 compounds, 0.84% hits; purified PLC-gamma1, fluorogenic substrate, fluorescence; inhibition, % at 12.2 µM; in the data active = inhibition above about 9.5%
HIF activator – HIF pathway transcriptional activation. U2OS HRE-luciferase reporter, luminescence; normalized: DMSO 0%, desferrioxamine 100%. activation, % at 7.5 µM (by protocol). 300,000 compounds, 0.32% hits;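 active = mean activation of at least 10% of the iron chelator positive control signal, with at least half of replicates also reaching 10%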
Yeast superoxide – lowers age-related superoxide in aged yeast cells | AID 2690 | S. cerevisiae aged cells, superoxide DHE fluorescence; active compounds read low | 330,000 compounds, 0.18% hits | superoxide response (% of plate mean), % at 10 µM;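 active = superoxide response under a set limit, about three screen SD below normal, cut at about 65% in these data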;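 note: yeast aged for seven days with compound at 30 °C before DHE staining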
AHR activator – human AHR activation | activation, % at 5 µM | AHR-responsive luciferase reporter cells, luminescence | AID 2796 | 320,000 compounds, 2.5% hits; in the data active = activation above about 47%
PLCb3 inh – inhibitors of human phospholipase C beta3; Q01970; Purified PLC-beta3, fluorogenic substrate, fluorescence; inhibition, % at 12.2 µM; 370,000 compounds, 0.18% hits; in the data active = inhibition above about 11%
AHR act confirm – confirmation of human aryl hydrocarbon receptor activators; activation, % at 9 µM; shares compounds with AHR activator; 2,300 compounds, 87% hits; human cells, AHR-responsive luciferase reporter, luminescence; in the data active = activation above about 49%;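 note: HepG2 hepatoma cells carrying a DRE-driven firefly luciferase reporter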
PXR act counter – counter-screen for AHR activators: human PXR activators; shares compounds with AHR activator; cell-based PXR reporter, luciferase luminescence; activation, % at 11.6 µM; 2,300 compounds, 88% hits; AID 434939; in the data active = activation above about 11%;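 note: human hepatoma DPX-2 cells expressing full-length human PXR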
Target sequence (O75469 whole entry, looked up): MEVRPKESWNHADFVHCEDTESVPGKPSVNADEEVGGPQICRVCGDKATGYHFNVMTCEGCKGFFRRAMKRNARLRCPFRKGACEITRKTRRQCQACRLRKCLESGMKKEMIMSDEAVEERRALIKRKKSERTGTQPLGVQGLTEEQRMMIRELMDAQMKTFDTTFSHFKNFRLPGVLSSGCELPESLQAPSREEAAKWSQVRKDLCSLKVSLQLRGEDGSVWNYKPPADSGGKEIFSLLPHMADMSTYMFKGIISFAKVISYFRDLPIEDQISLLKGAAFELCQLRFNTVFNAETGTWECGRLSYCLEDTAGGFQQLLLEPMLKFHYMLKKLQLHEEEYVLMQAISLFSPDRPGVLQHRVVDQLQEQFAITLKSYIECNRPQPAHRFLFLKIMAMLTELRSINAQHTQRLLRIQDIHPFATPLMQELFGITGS
Each line names hits and unclear results; the compound was inactive in the other large screens (follow-up assays come after a bar, where shown). A selection: hits, their analogues and other compounds. The true share with any hit is near 3.9%.

CC/C(=N/Nc1ccc(Cl)cc1)c1cnnc(SC)n1	AHR activator 98.0 | AHR act confirm 93.6 | PXR act counter 11.7
c1ccc(Nc2nc(-c3cccs3)cs2)nc1	AHR activator 117.3 | AHR act confirm 154.6 | PXR act counter 23.2
N=c1n(CC(=O)c2ccc(Br)cc2)c2ccccc2n1Cc1ccccc1	AHR activator 124.2 (no result: HIF activator) | AHR act confirm 81.3 | PXR act counter 46.4
Cc1cc(=O)[nH]c(N/N=C/c2c(C)nn(-c3ccccc3)c2C)n1	none
CC(=O)c1cc(-c2ccc3nonc3c2)c(=O)n2c1CCC2	none (no result: HIF activator, Yeast superoxide, AHR activator)
CC(=O)Oc1ccccc1/C=C/c1ccc2ccccc2[n+]1C	AHR activator 111 | AHR act confirm inactive | PXR act counter 14
O=C(/C=C/c1ccco1)NC(=S)Nc1cccc(-c2nc3ccccc3s2)c1	AHR activator 82 | AHR act confirm 118 | PXR act counter 33
CC(=O)NCCOc1nc(N(C)C)nc(N2CCOCC2)n1	none
COc1ccc(C(C(=O)N(C)C2CCCC2)N(Cc2ccc(F)cc2)C(=O)c2ccc3ccccc3c2)cc1OC (stereo not given)	none (no result: HIF activator, Yeast superoxide, AHR activator)
O=C(NCc1ccco1)C(Cc1ccccc1)N1C(=O)c2ccccc2C1=O (stereo not given)	AHR activator 112 | AHR act confirm 93 | PXR act counter 66
Cc1c(C(=O)Nc2nccs2)oc2ccc(Br)cc12	AHR activator 86.5 (no result: HIF activator) | AHR act confirm 132.2 | PXR act counter 21.8
Cc1cccc2cc(C#N)c(SCCN3CCCCC3)nc12	AHR activator 80.9 (no result: sPLA2-III inh, PLC-gamma1 inh, PLCb3 inh) | AHR act confirm 101.2 | PXR act counter 47.8
Cc1[nH]n(C(N)=S)c(=O)c1N=Nc1cccc(C(F)(F)F)c1	AHR activator 143 | AHR act confirm 74 | PXR act counter 21
C[C@H](CO)N1C[C@H](C)[C@@H](CN(C)S(=O)(=O)c2ccc(-n3cccn3)cc2)OCc2cn(nn2)CCCC1=O	none (no result: HIF activator, Yeast superoxide, AHR activator)
CCN(CC(=O)NCc1cccs1)C(=O)CCC(=O)c1ccc(F)cc1	none
Cc1cc(NC(=O)CSc2nc3c([nH]c4ccccc43)c(=O)n2-c2ccccc2F)no1	AHR activator 90.0 | AHR act confirm 70.1 | PXR act counter 164.1
CCn1cnc2cc(NCc3ccc(Cl)cc3)ccc21	AHR activator 98.7 | AHR act confirm 98.2 | PXR act counter 32.5
CC(C)c1cc(Cn2c3ccccc3c(=O)n2C(C)Cn2cc(CCCC#N)nn2)on1 (stereo not given)	none (no result: HIF activator, Yeast superoxide, AHR activator)
CC1=NN(C(N)=S)C(=O)C1N=Nc1cccc(Cl)c1C (stereo not given)	AHR activator 138.4 | AHR act confirm 138.7 | PXR act counter 16.4
O=C(N/N=C/c1cc(Cl)ccc1O)C(=O)Nc1ccccc1OC(F)(F)C(F)F	none (no result: HIF activator)
Oc1ccc(-c2csc(Nc3ccccn3)n2)c(O)c1	AHR activator 168.8 | AHR act confirm 102.8 | PXR act counter 14.7
Cc1cc(C)n(-c2nc3ccccc3c3nc(C)nn23)n1	none
COc1ccc(-n2c(=S)[nH]c3cc(C(=O)O)ccc3c2=O)cc1	none
Cc1ccc(NC(=O)CCNS(=O)(=O)c2cccc3nonc23)cc1	none
Oc1cccc(-c2nc3ccccc3s2)c1	AHR activator 86 | AHR act confirm 58 | PXR act counter 12
COC(=O)[C@H](C(C)C)N1Cc2nnn(Cc3ccccc3)c2C=CS1(=O)=O	none (no result: HIF activator, Yeast superoxide, AHR activator)
O=C(Nc1ccccc1)c1cc([N+](=O)[O-])ccc1Cl	AHR activator 88.2 | AHR act confirm 95.4 | PXR act counter 13.9
Cc1cc(N/C=C/C(=O)c2ccccc2)ccc1Br	AHR activator 94 | AHR act confirm 108 | PXR act counter 11
C#CCn1c(O)c(N=NC(=O)CNC(=O)c2cccnc2)c2ccccc21	AHR activator 92.5 | AHR act confirm 106.2 | PXR act counter 24.5
O=C(Cn1nc(CNc2ccc(Cl)cc2)[n+]2c1CCCCC2)c1ccc(Br)cc1	AHR activator 100 | AHR act confirm inactive | PXR act counter 24
Cn1c(CNC(=O)c2ccco2)nnc1SCCOc1ccccc1	none (no result: Yeast superoxide, AHR activator)
Cc1n[nH]c(=O)nc1NCc1ccccc1Cl	none
CCC(=O)N(CCc1ccccc1)Cc1cc2cc3c(cc2[nH]c1=O)OCO3	AHR activator 91.7 | AHR act confirm 93.0 | PXR act counter 54.1
CCCCCCCCN1C(=O)[C@@H](CC(=O)NCCCOCCCC)C[C@@]2(C(=O)OC)C1=C[C@H](C(C)C)O[C@@H]2C1CC1	none (no result: HIF activator, Yeast superoxide, AHR activator)
N#CCC[C@@H]1CC[C@]2(CCCN(C(=O)c3ccno3)C2)O1	none (no result: HIF activator, Yeast superoxide, AHR activator)
COc1ccccc1NC(=O)c1ccc2[nH]c(C)c(C)c2c1	AHR activator 113.5 | AHR act confirm 132.8 | PXR act counter 68.7
CC(=O)Nc1nc2ccccc2n1CCN1CCOCC1	none
Cc1ccc(C(=O)NNC(=O)c2ccncc2)cc1[N+](=O)[O-]	none (no result: HIF activator)
O=c1c2ccccc2sn1-c1ccc(F)cc1	none (no result: HIF activator)
Cc1[nH]c2ccccc2c1C(=O)/C=C/c1ccccc1Cl	AHR activator 147.1 | AHR act confirm 122.9 | PXR act counter 71.7
S=c1[nH]nc(-c2cc3c(s2)-c2ccccc2CC3)o1	AHR activator 93.3 | AHR act confirm 116.1 | PXR act counter 23.0
Cc1cccc(-c2cc(C(=O)NCc3ccccn3)c3ccccc3n2)c1	none
N#Cc1c(-c2ccccc2)cc2nc3ccccc3n2c1N	AHR activator 85.1 | AHR act confirm 88.4 | PXR act counter 31.1
C[C@H]1CN(C(=O)OC(C)(C)C)CCN1c1ccc(Br)c(C#N)c1	none (no result: HIF activator, Yeast superoxide, AHR activator)
C[C@H](CO)NC(=O)c1nc[nH]c1C(=O)N[C@@H](C)c1ccccc1	none (no result: HIF activator, Yeast superoxide, AHR activator)
COc1ccc(NC(=O)COC(=O)CC23CC4CC(CC(C4)C2)C3)c([N+](=O)[O-])c1	none
CC(C)(C)OC(=O)C[C@H]1C/C=C\C[C@H](CC(=O)NCCO)C(=O)N[C@@H](c2ccccc2)COC1=O	none (no result: HIF activator)
Cc1ccc(C)c(NC(=S)c2ccc3ccccc3n2)c1	AHR activator 88.0 | AHR act confirm 104.5 | PXR act counter 15.6
COc1ccc(-c2nc3ccccc3s2)cc1O	AHR activator 82 | AHR act confirm 76 | PXR act counter 11
Cc1ccc(NC(=O)CCCCCN2C(=O)[C@@H]3Cc4ccccc4CN3C2=O)cc1	none
O=C(CCc1ccccc1)N/N=C\c1cc2c(cc1Br)OCO2	none
COc1ccccc1/C=C/C(=O)N1CCCC1	AHR activator 84.0 | AHR act confirm 102.3 | PXR act counter 16.7
COc1ccc2c(c1)CNC2CS(=O)(=O)NCCc1ccccc1 (stereo not given)	none (no result: HIF activator, Yeast superoxide, AHR activator)
COC(=O)[C@]12C[C@H](CC(=O)N3CCN(C(=O)c4ccco4)CC3)C(=O)N(CCC3=CCCCC3)C1=C[C@H](C(C)C)O[C@@H]2C1CC1	none (no result: HIF activator, Yeast superoxide, AHR activator)
COc1ccc2[nH]c3c(N4CC(C)OC(C)C4)ncnc3c2c1 (stereo not given)	AHR activator 126 | AHR act confirm 94 | PXR act counter 22
N#C/C(=C\c1ccc(N2CCCCC2)o1)C(=O)Nc1cccc(Br)c1	AHR activator 99.6 | AHR act confirm 72.0 | PXR act counter 13.4

From PubChem BioAssay
